Measurements published in PubChem BioAssay (NCATS).
Inconclusive results are not listed. Where a call stands in place of a potency, no number is given. A number with no mark means an inactive call. Active and inactive are the calls of the source. The call rests on the fitted dose curve; in most records, active means well fitted curve in the direction sought with a large enough effect; inconclusive means small, poorly fitted or top-dose-only effect, or another doubt; inactive means no such curve, though single readings can be large; an effect the other way counts as inactive or inconclusive. Peptide text beside a SMILES is read from it. * marks the point of attachment. Octanoyl = CCCCCCCC(=O)*

Columns and labels:
[1] = U-118MG Cancer Cell Toxicity qHTS against the NCATS CANVASS Library (AID 1347351)
Outline: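 Quantitative HTS format: an 11-concentration series was applied to 1000 cells/well following a 4-hour attachment. Cultures ran 72 hours before ATP luminescence detection by CellTiter-Glo.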

[2] = A2780 Cisplatin Sensitive Ovarian Cancer Cell Toxicity qHTS against the NCATS CANVASS Library (AID 1347353); further: nearly all actives have a fitted effect of over 60% in size
Outline: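 750 cells/well, 4 h settle; 11-pt cpd titration; 72 h, 37 °C, 5% CO2; ATPLite 10 min RT; luminescence read.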

[3] = UWB1.289-WTBRCA1 Cancer Cell Toxicity qHTS against the NCATS CANVASS Library (AID 1347354)
Outline: (§1)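 1000 cells/well, 4 h pre-incubation 37 °C/5% CO2; 11-pnt titration; 72 h; CellTiter-Glo 15 min RT, luminescence.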

[4] = HEK-293 Cancer Cell Toxicity qHTS against the NCATS CANVASS Library (AID 1347355); further: series mostly up to about 46 µM; nearly all actives have a fitted effect of over 65% in size
Outline: as §1

[5] = HPAF-II 12hr Apoptosis Induction qHTS against the NCATS CANVASS Library (AID 1347358)
Outline: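 Caspase-Glo 3/7 luminescence (DEVD substrate) reports caspase activity in HPAF-II cells after 12 h compound treatment at 37 degrees C. Compounds were tested in an 11-point series. Doxorubicin served as control.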

[6] = system: NAD(P)H diaphorase (Clostridium kluyveri); experiment: Diaphorse counterscreen qHTS: Assay Interference Panel against the NCATS CANVASS Library (AID 1347362)
Outline: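 Counterscreen for coupling-enzyme interference: resorufin fluorescence from resazurin/NADH turnover, read after 5 min at room temperature. Compounds were tested over an 11-point series after 15 min dark preincubation with diaphorase in PBS-Tween.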

[7] = KB-8-5-11 Cancer Cell Toxicity qHTS against the NCATS CANVASS Library (AID 1347364); further: nearly all actives have a fitted effect of over 75% in size
Outline: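 CellTiter-Glo luminescence after 72 h exposure; 500 KB-8-5-11 cells/well, DMEM/10% FBS, 37C, 5% CO2; compounds in 11-pt qHTS. Follow-up confirmation included medium with 1uM tariquidar.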

[8] = SDT Cancer Cell Toxicity qHTS against the NCATS CANVASS Library (AID 1347365); further: nearly all actives have a fitted effect of over 60% in size
Outline: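 Luminescent ATP read-out (CellTiterGlo) after 72 hr compound exposure of dog glioma SDT cells, 500 per well. Eleven-point titrations; bortezomib titration run alongside as control.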

[9] = G06 Cancer Cell Toxicity qHTS against the NCATS CANVASS Library (AID 1347368); further: nearly all actives have a fitted effect of over 60% in size
Outline: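 ATP luminescence (CellTiterGlo) readout of cytotoxicity. Canine G06 glioma cells, 500/well, 72 hr incubation at 37C with compounds; bortezomib titration served as control.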

[10] = target: Nuclear receptor subfamily 1 group I member 3 (Homo sapiens) (UniProt Q14994); experiment: qHTS for Constitutive Androstane Receptor (CAR) Antagonist screened against the NCATS CANVASS Library (AID 1347372);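 further: cells stimulated with 50 nM CITCO agonist so inhibition reflects antagonism; series mostly up to about 46 µM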
Outline: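 Antagonist mode: compound added alongside 50 nM CITCO to HepG2-hCAR-CYP2B6 reporter cells, 24hr at 37C. Viability by CellTiter-Fluor fluorescence, then CAR-driven luciferase by ONE-Glo luminescence.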

[11] = qHTS for Hypoxia signaling pathway (HIF-1) antagonists against the NCATS CANVASS Library (AID 1347374);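 further: HRE-bla ME-180 cells stimulated with cobalt chloride to stabilize HIF-1alpha; series mostly up to about 38 µM; nearly all actives have a fitted effect of over 60% in size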
Outline: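 Beta-lactamase reporter under HRE control in ME-180 cells; CoCl2 stimulus (60 uM solution as added), compounds 11-pt qHTS, 17 h 37C. CCF4 dye 2 h RT, 460/530 nm emission. CellTiter-Glo viability in same wells.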

[12] = qHTS for Hypoxia signaling pathway (HIF-1) agonists against the NCATS CANVASS Library (AID 1347375)
Outline: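 Read-out: beta-lactamase FRET (CCF4-AM, ex 405, em 460 and 530 nm) after 2 h at room temperature. ME-180 cells stably carrying HRE-bla were treated 17 h at 37C with compounds in an 11-point concentration series.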

[13] = DH5-alpha competent E. coli microbial cell viability qHTS against the NCATS CANVASS Library (AID 1347377); conditions: outcome: dose series up to 46.1 µM unless noted
Outline: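 Luminescent ATP read-out (BacTiter-Glo, 20 min RT) after overnight 37C culture of DH5-alpha E. coli with compounds; daunomycin control at 0.2 nM–9.2 uM final.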

[14] = qHTS for H2AX Agonists against the NCATS CANVASS Library (AID 1347378)
Outline: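 Phospho-H2AX (S139) in CHO-K1 lysates measured by HTRF, reported as 665/615 nm emission ratio after 24 hr antibody incubation at room temperature. Cells were first treated with a compound series for 3 hr at 37C (0.76% DMSO final).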

[15] = Cytotoxicity qHTS for assessment of Hepg2 cells membrane integrity screened against the NCATS CANVASS Library (AID 1347387)
Outline: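 LDH release read by fluorescence (560 nm ex/590 nm em) after CytoTox-ONE addition and 10 min RT; signal tracks lysed cells. HepG2, 2000 cells/well, plated overnight; compound 5 hr, 37C, 5% CO2, final 0.59 nM - 46 uM, 11 points.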

[16] = qHTS for Activators of p53 Stress Response Pathway screened against the NCATS CANVASS Library (AID 1347388)
Outline: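 Beta-lactamase reporter driven by p53 response elements in HCT-116 cells, read as the 460 nm/530 nm emission ratio after CCF4 loading, following 16 h of exposure to an 11-point series. Cell viability was measured in the same wells by CellTiter-Glo luminescence.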

[17] = qHTS assay for small molecule disruptors of mitochondrial membrane potential screened against the NCATS CANVASS Library (AID 1347389)
Outline: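 Red/green fluorescence ratio read-out: J-aggregates ex 540/em 590 nm, monomers ex 490/em 535 nm. HepG2, 1 hr compound treatment, then 30 min Mito-MPS dye at 37C. 11-pt qHTS concentration series.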

[18] = qHTS for inhibitors of ER calcium dysfunction: SERCaMP assay screened against the NCATS CANVASS Library (AID 1347393); further: nearly all actives have a fitted effect of over 40% in size; further: potency means the concentration at half of the fitted maximal effect
Outline: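 Thapsigargin-induced ER calcium depletion drives GLuc-SERCaMP secretion from SH-SY5Y cells; compounds given 16 h beforehand were scored by lowered coelenterazine luminescence after 4 h challenge.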

[19] = Viability qHTS for inhibitors of the SERCaMP assay screened against the NCATS CANVASS Library (AID 1347400); further: series mostly up to about 92 µM; nearly all actives have a fitted effect of over 70% in size
Outline: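 CellTiter-Glo luminescence readout after 48 h compound exposure (11-pnt qHTS series) of SH-SY5Y-GLuc SERCaMP MJH297 cells seeded at 1000 cells/well; bortezomib positive control.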

[20] = Secretion counterscreen for inhibitors of the SERCaMP assay screened against the NCATS CANVASS Library (AID 1347390);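 further: light from luciferase secreted into medium read as a measure of general secretion; series mostly up to about 77 µM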
Outline: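 Counterscreen for secretory-pathway interference: after 4 h attachment, SH-SY5Y-GLuc cells were exposed 20 hours to compounds (final 0.001 - 77 uM), then coelenterazine added and GLuc luminescence recorded; Brefeldin A served as control.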

Sequence of Nuclear receptor subfamily 1 group I member 3 (Homo sapiens) (Q14994 whole entry, looked up): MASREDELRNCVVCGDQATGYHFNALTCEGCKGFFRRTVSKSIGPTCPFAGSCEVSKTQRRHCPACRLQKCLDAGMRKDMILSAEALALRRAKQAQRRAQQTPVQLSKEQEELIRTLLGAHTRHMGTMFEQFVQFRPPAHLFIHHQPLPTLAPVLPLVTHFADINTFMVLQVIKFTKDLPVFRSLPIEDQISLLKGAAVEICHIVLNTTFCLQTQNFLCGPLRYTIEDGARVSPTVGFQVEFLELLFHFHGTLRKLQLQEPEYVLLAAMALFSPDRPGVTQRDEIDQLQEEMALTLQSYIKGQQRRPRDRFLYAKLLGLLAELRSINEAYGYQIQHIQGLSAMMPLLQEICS

Compound | Potency [1] | Potency [2] | Potency [3] | Potency [4] | Potency [5] | Potency [6] | Potency [7] | Potency [8] | Potency [9] | Potency [10] | Potency [11] | Potency [12] | outcome [13] | Potency [14] | outcome [15] | Potency [16] | Potency [17] | Potency [18] | Potency [19] | Potency [20]
O=C(O)CC1OCc2c(O)cccc21 (stereo not drawn) | inactive | inactive | inactive | inactive | inactive | inactive | inactive | inactive | inactive | inactive | inactive | inactive | inactive | inactive | inactive | inactive | inactive | inactive | inactive | –
CCCCCCCC(=O)N[C@@H](CC(C)C)C(=O)N[C@H](C=O)CCC(=O)O (Octanoyl-Leu-Glu-aldehyde) | inactive | inactive | inactive | inactive | inactive | inactive | inactive | inactive | inactive | inactive | inactive | inactive | inactive | inactive | inactive | inactive | inactive | inactive | inactive | inactive
O=C(O)[C@@]12COC3(O)C1CCN1CC[C@H]3[C@@H]1c1c2[nH]c2ccccc12 | inactive | inactive | inactive | inactive | inactive | inactive | inactive | – | inactive | inactive | inactive | inactive | inactive | inactive | inactive | inactive | inactive | – | inactive | inactive
CC[C@@H]1C[C@@]2(CC)OC(=O)[C@@]3(CC)OC(=O)[C@@H]1[C@@H]23 | inactive | inactive | inactive | inactive | inactive | inactive | inactive | inactive | inactive | inactive | inactive | inactive | inactive | inactive | inactive | inactive | inactive | inactive | inactive | inactive
C[C@@]12CCC[C@@](C)(C(=O)O)[C@H]1C[C@@H](O)[C@]13C[C@H]4C[C@H](O[C@@]4(C)C1)[C@@H]23 | inactive | inactive | inactive | inactive | inactive | inactive | inactive | inactive | inactive | inactive | inactive | inactive | inactive | inactive | inactive | inactive | inactive | inactive | inactive | inactive
C[C@@]12CCC[C@@](C)(C(=O)O)[C@H]1CC[C@]13C[C@H]4C[C@H](O[C@@]4(C)C1)[C@H]32 | inactive | inactive | – | inactive | inactive | inactive | inactive | inactive | inactive | inactive | inactive | inactive | inactive | inactive | inactive | inactive | inactive | inactive | inactive | inactive
C/C1=C\CC(=O)/C=C/C=C\c2csc(n2)[C@@H](C)NC(=O)C[C@@](S)([C@@H](C)C(=O)O)CC1 | inactive | inactive | inactive | inactive | inactive | – | inactive | inactive | inactive | inactive | – | inactive | inactive | – | inactive | inactive | inactive | – | inactive | inactive
O=C(O)Cc1c[nH]c2ccccc12 | inactive | inactive | inactive | inactive | inactive | inactive | inactive | inactive | – | inactive | inactive | inactive | inactive | inactive | inactive | inactive | inactive | inactive | inactive | inactive
O=c1cc(-c2ccc(O)cc2)oc2c([C@@H]3OC(CO)[C@H](O)[C@@H](O)[C@H]3O)c(O)cc(O)c12 (stereo partly drawn) | inactive | inactive | inactive | inactive | inactive | inactive | inactive | inactive | inactive | inactive | inactive | inactive | inactive | inactive | inactive | inactive | inactive | inactive | inactive | –
C[C@@H](CCC[C@]1(C)C(=O)C=C[C@]23C[C@H]4C[C@H](O[C@@]4(C)C2)C31)C(=O)N[C@@H](CO)C(=O)O (stereo partly drawn) | inactive | inactive | inactive | inactive | inactive | inactive | inactive | inactive | inactive | inactive | inactive | inactive | inactive | inactive | inactive | inactive | inactive | inactive | inactive | inactive
COc1ccc([C@@H]2c3cc(OC)c(OC)cc3C(=O)C(C)C2C)cc1OC (stereo partly drawn) | inactive | – | inactive | inactive | inactive | inactive | inactive | inactive | inactive | inactive | inactive | inactive | inactive | inactive | inactive | inactive | inactive | 38.4 µM (active) | – | inactive
